Results: PubChem BioAssay (NCI)
The panel holds about 79,000 compounds, 15% with a hit somewhere; the sample as a whole holds those more often. The source made the active and inactive calls. Cut-off read from the data, not from the text of the source: active = growth inhibition above about 70%; inactive = the rest. Where a SMILES comes first, the peptide text is derived from it. The star is where a group is joined. Trt = c1ccc(C(c2ccccc2)(c2ccccc2)*)cc1; Cbz = O=C(OCc1ccccc1)*

Experiment: NCI Yeast Anticancer Drug Screen. Data for the bub3 strain (AID 167)
Conditions: S. cerevisiae bub3 mutant strain, at 5.0 µM (retest, dose inferred, filed as 0.5), active compounds read high
In short: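 Screening used yeast with an engineered genetic alteration affecting cell cycle control. Compound-exposed cultures were compared with vehicle cultures, and reduced growth was taken as inhibition.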

**Q.** With `CC(=O)O[C@H]1CC[C@]2(C)C3=CC[C@]4(C)[C@@H](C(C)=O)CC[C@H]4[C@@]34C=C[C@]2(C1)C1C(=O)OC(=O)C14` (stereo not given in full) as the compound, how does the growth inhibition read?
**A.** Its growth inhibition is 3% (inactive).

**Q.** Which growth inhibition does the source give for `Cc1cc(O)c2c(c1)C(=O)c1c(c(O)cc(O)c1-c1c(O)cc(O)c3c1C(=O)c1cc(C)cc(O)c1C3=O)C2=O` here?
**A.** Its growth inhibition is 17% (inactive).

**Q.** Which growth inhibition does the source give for `NC(=O)/C(=N\NC(=O)c1cc2ccccc2cc1O)C1C(=O)N(c2ccccc2)N=C1N` (stereo not given) here?
**A.** Its growth inhibition is 2% (inactive).

**Q.** Which growth inhibition does the source give for `CCNC(=S)NNC(=S)NNc1ccccc1` here?
**A.** The growth inhibition was 36% (inactive).

**Q.** For `OCC(O)C(O)C(O)C(O)C(O)C(/C=N/Nc1ccccc1)=N/Nc1ccccc1` (stereo not given), which growth inhibition is on record?
**A.** The growth inhibition was 18% (inactive).

**Q.** With `O=C(CN(Cc1ccccc1)Cc1ccccc1)c1ccccc1` as the compound, how does the growth inhibition read?
**A.** Its growth inhibition is 4% (inactive).

**Q.** With `COC(=O)C1CCC(c2ccccc2)CC1C(=O)OC` (stereo not given) as the compound, how does the growth inhibition read?
**A.** Its growth inhibition is 25% (inactive).

**Q.** Which growth inhibition does the source give for `COc1ccc2c(c1)C(=O)C(Br)CC2` (stereo not given) here?
**A.** The growth inhibition was 32% (inactive).

**Q.** For `O=C1c2ccccc2C(=O)c2sc(Nc3ccc(Cl)cc3)nc21`, which growth inhibition is on record?
**A.** The growth inhibition was 98% (active).

**Q.** With `O=Nc1c(-c2cccc([N+](=O)[O-])c2)nc2cnccn12` as the compound, how does the growth inhibition read?
**A.** The growth inhibition was 4% (inactive).

**Q.** With `CC/C(=N\NS(=O)(=O)c1ccc(C)cc1)c1cccc(OC)c1` as the compound, how does the growth inhibition read?
**A.** The growth inhibition was 43% (inactive).

**Q.** For `NNC(=S)NN/C=C(\C=Nc1ccccc1)[N+](=O)[O-]`, which growth inhibition is on record?
**A.** Its growth inhibition is -6% (inactive).

**Q.** For `CC(C)(C)c1ccc(CN2CCN(C(c3ccccc3)c3ccc(Cl)cc3)CC2)cc1` (stereo not given), which growth inhibition is on record?
**A.** The growth inhibition was 42% (inactive).

**Q.** For `O=C1OCc2cccc3cccc1c23`, which growth inhibition is on record?
**A.** Its growth inhibition is 11% (inactive).

**Q.** With `CC(C)CC(NC(=O)COc1c(Cl)cc(Cl)c(Cl)c1Cl)C(=O)O` (stereo not given) as the compound, how does the growth inhibition read?
**A.** Its growth inhibition is 5% (inactive).

**Q.** With `CC1CCN(CCC(=O)c2cccc(O)c2)CC1` as the compound, how does the growth inhibition read?
**A.** The growth inhibition was -16% (inactive).

**Q.** With `CCC(c1ccc(O)c(C2CCCCC2)c1)C(CC)c1ccc(OC(=O)c2ccccc2)c(C2CCCCC2)c1` (stereo not given) as the compound, how does the growth inhibition read?
**A.** The growth inhibition was 0% (inactive).

**Q.** With `CC(=O)c1csc2c1C(=O)c1scc(C(C)=O)c1C2=O` as the compound, how does the growth inhibition read?
**A.** The growth inhibition was 37% (inactive).

**Q.** With `O=C1C2=Cc3ccccc3CCN2c2ccccc21` as the compound, how does the growth inhibition read?
**A.** Its growth inhibition is 2% (inactive).

**Q.** For `Cc1cc(I)cc(I)c1O`, which growth inhibition is on record?
**A.** The growth inhibition was 1% (inactive).

**Q.** Which growth inhibition does the source give for `NCCCSc1ccc(Br)cc1` here?
**A.** Its growth inhibition is -22% (inactive).

**Q.** Which growth inhibition does the source give for `O=C1OC2(Cc3ccccc31)c1ccccc1-c1ccccc12` here?
**A.** Its growth inhibition is -10% (inactive).

**Q.** Which growth inhibition does the source give for `Cc1occc1C(=S)Nc1ccc(Cl)c(C(=O)OCC2CC2)c1` here?
**A.** Its growth inhibition is -3% (inactive).

**Q.** With `c1cc(C2=NCCN2)ccc1Nc1ccc(-c2cc3ccc(C4=NCCN4)cc3[nH]2)cc1` as the compound, how does the growth inhibition read?
**A.** Its growth inhibition is 99% (active).

**Q.** For `Cc1ccc(C)c(NC(=O)CC2SC(=Nc3ccccc3Cl)NC2=O)c1` (stereo not given), which growth inhibition is on record?
**A.** The growth inhibition was 33% (inactive).

**Q.** For `Cc1ccccc1[P+](C)(c1ccccc1C)c1ccccc1C`, which growth inhibition is on record?
**A.** Its growth inhibition is 27% (inactive).

**Q.** For `Oc1ccc(CNCc2ccccc2)c2cccnc12`, which growth inhibition is on record?
**A.** Its growth inhibition is -5% (inactive).

**Q.** Which growth inhibition does the source give for `COC(=O)c1ccc(OC)cc1` here?
**A.** The growth inhibition was 3% (inactive).

**Q.** Which growth inhibition does the source give for `OCC(CO)C1c2cccc3ccc4cccc1c4c23` here?
**A.** The growth inhibition was 13% (inactive).

**Q.** With `CCC(CCCN(CC)CCc1ccccc1)OC(=O)c1cc(OC)c(OC)c(OC)c1` (stereo not given) as the compound, how does the growth inhibition read?
**A.** Its growth inhibition is 4% (inactive).

**Q.** Which growth inhibition does the source give for `O=[N+]([O-])c1ccc(-[n+]2ccc3ccccc3c2)c([N+](=O)[O-])c1` here?
**A.** Its growth inhibition is 6% (inactive).

**Q.** Which growth inhibition does the source give for `CN(C)CCC1(C2=CCCC2)CC/C(=C\c2ccccc2Cl)C1=O` (stereo not given) here?
**A.** Its growth inhibition is 19% (inactive).

**Q.** Which growth inhibition does the source give for `CCOC(=O)CCC(NC(=O)c1ccc(NC(OC)c2nc3cc(C(F)(F)F)ccc3nc2-c2ccccc2)cc1)C(=O)OCC` (stereo not given) here?
**A.** The growth inhibition was 84% (active).

**Q.** With `CCCCCCN(CCCCCC)CC(O)c1cc(-c2ccccc2)nc2c(O)cccc12` (stereo not given) as the compound, how does the growth inhibition read?
**A.** The growth inhibition was 8% (inactive).

**Q.** With `O=C1C=CC(=O)N1C1c2ccccc2-c2ccccc21` as the compound, how does the growth inhibition read?
**A.** The growth inhibition was 100% (active).

**Q.** Which growth inhibition does the source give for `CC(=O)c1ccc(OCc2ccccc2)cc1` here?
**A.** The growth inhibition was 2% (inactive).

**Q.** With `O=C(Oc1cccc2cccnc12)c1ccccc1` as the compound, how does the growth inhibition read?
**A.** The growth inhibition was 28% (inactive).

**Q.** For `C=C(Cl)C(=NC(C)(C)C)Nc1ccccc1C`, which growth inhibition is on record?
**A.** Its growth inhibition is 22% (inactive).

**Q.** For `COC(=O)C(CSC(c1ccccc1)(c1ccccc1)c1ccccc1)NC(=O)C(CC(N)=O)NC(=O)OCc1ccccc1` (stereo not drawn) (Cbz-Asn-Cys(Trt)-OMe; configuration not given here), which growth inhibition is on record?
**A.** The growth inhibition was 15% (inactive).

**Q.** Which growth inhibition does the source give for `ClCc1nnc2n1-c1ccc(Cl)cc1SC2` here?
**A.** The growth inhibition was 3% (inactive).
